We go through 14 compounds from PubChem BioAssay (NCI).

Test systems include SR leukemia; RPMI-8226 leukemia; OVCAR-8 ovarian; OVCAR-5 ovarian; OVCAR-4 ovarian; SK-OV-3 ovarian; IGROV1 ovarian; OVCAR-3 ovarian; HS 578T breast; NCI/ADR-RES ovarian.
What all share (test): NCI-60 one-dose screen, 48 h (100 = growth as untreated, 0 = no growth, -100 = all killed)
Holding throughout (conditions): 10 µM unless noted

The panel holds about 83,000 compounds, 20% with a hit somewhere; the sample as a whole holds those more often.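 48-hour exposure, single concentration, 96-well plates; percent growth endpoint where 0 means no net growth. Active: below 10.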 Unmarked numbers belong to inactive results. Active and inactive are the calls of the source.

With `Cc1nc2ncnc(Cl)c2[nH]1`, the growth in the assay with SR leukemia was 98.3%; in the assay on RPMI-8226 leukemia, 82.4%; with OVCAR-8 ovarian it was 95.4%; in the assay with OVCAR-5 ovarian it was 109%; with OVCAR-4 ovarian it was 106%; in the assay on SK-OV-3 ovarian, 105%. The growth in the assay on IGROV1 ovarian was 106%; with OVCAR-3 ovarian it was 108%; in the assay with HS 578T breast, 110%; with NCI/ADR-RES ovarian, 108%.

Consider `Nc1c(C(=O)Nc2ccncc2)sc2nc3c(cc12)CCCCCC3`, for which the growth with SR leukemia is 20.8%; in the assay with RPMI-8226 leukemia, 64.9%; in the assay with OVCAR-8 ovarian it was 86.7%; in the assay with OVCAR-5 ovarian, 90.7%; with OVCAR-4 ovarian, 86.9%; in the assay on SK-OV-3 ovarian it was 79.6%. Besides, the growth in the assay with IGROV1 ovarian was 103%; in the assay with OVCAR-3 ovarian it was 104%; with HS 578T breast, 83.2%; in the assay with NCI/ADR-RES ovarian, 89%.

With `CC(=O)n1nc(C(=O)OC(C)C)c2cc(C)c(C)cc21`, the growth with SR leukemia was 84.6%; in the assay on RPMI-8226 leukemia, 85%; in the assay on OVCAR-8 ovarian, 96.8%; in the assay with OVCAR-5 ovarian it was 118%; in the assay on OVCAR-4 ovarian it was 2.77% (active); with SK-OV-3 ovarian, 98.6%. The growth in the assay on IGROV1 ovarian is 106%; with OVCAR-3 ovarian, 108%; with HS 578T breast, 96.6%; in the assay with NCI/ADR-RES ovarian, 101%.

On to `COc1ccc2c(c1)c(-c1noc(C(=O)c3cn(C)c4ccc(Br)cc34)n1)cn2C`, for which the growth in the assay on SR leukemia is 80.5%; in the assay on RPMI-8226 leukemia, 95.4%; in the assay on OVCAR-8 ovarian, 96.1%; in the assay on OVCAR-5 ovarian, 107%; with OVCAR-4 ovarian, 108%; with SK-OV-3 ovarian, 99.5%. The growth is 89.2% with IGROV1 ovarian, 111% in the assay with OVCAR-3 ovarian, 94.6% with HS 578T breast and 102% in the assay with NCI/ADR-RES ovarian.

Turning to `Fc1ccc2[nH]cc(-c3nonc3-c3c[nH]c4ccc(Br)cc34)c2c1`, the growth with SR leukemia is 15.2%; with RPMI-8226 leukemia, 29.9%; in the assay with OVCAR-8 ovarian, 27%; in the assay with OVCAR-5 ovarian, 36.8%; in the assay with OVCAR-4 ovarian it was 36%; in the assay on SK-OV-3 ovarian it was 44.3%. Further, the growth in the assay on IGROV1 ovarian is 41.6%; with OVCAR-3 ovarian it was 34.3%; in the assay on HS 578T breast, 39.5%; in the assay with NCI/ADR-RES ovarian, 23%.

Turning to `Nc1nc(=S)c2ncn(C3OC(COP(=O)(O)O)C(O)C3O)c2[nH]1` (stereo not given), the growth was 11.7% in the assay on SR leukemia; 10.9% with RPMI-8226 leukemia; 13.8% in the assay with OVCAR-8 ovarian; 36.8% with OVCAR-5 ovarian; 32.2% in the assay with OVCAR-4 ovarian; 5.27% (active) in the assay on SK-OV-3 ovarian. The growth with IGROV1 ovarian is 44.2%; with OVCAR-3 ovarian, 7.25% (active); with HS 578T breast, 67.5%; in the assay with NCI/ADR-RES ovarian, 20.9%.

In the case of `OCCOCCN(Cc1ccccn1)Cc1cc(I)cc(I)c1O`, the growth with SR leukemia was 87.8%; with RPMI-8226 leukemia, 96.9%; in the assay with OVCAR-8 ovarian it was 85.7%; in the assay on OVCAR-5 ovarian, 92.5%; in the assay with OVCAR-4 ovarian, 93.9%; in the assay with SK-OV-3 ovarian it was 107%. In addition, the growth in the assay on IGROV1 ovarian is 77.9%; in the assay on OVCAR-3 ovarian, 90.2%; with HS 578T breast it was 109%; in the assay with NCI/ADR-RES ovarian, 6.52% (active).

Regarding `C=C(C)[C@@H]1CC[C@]2(C(=O)N3CCN(C)CC3)CC[C@]3(C)[C@H](CC[C@@H]4[C@@]5(C)CC(=C/c6ccncc6)/C(=N/O)C(C)(C)[C@@H]5CC[C@]43C)[C@@H]12`, the growth in the assay with SR leukemia was 3.4% (active); with RPMI-8226 leukemia, 46.7%; in the assay with OVCAR-8 ovarian, 85.1%; with OVCAR-5 ovarian, 86.7%; in the assay on OVCAR-4 ovarian, 69.2%; in the assay on SK-OV-3 ovarian, 98.7%. Besides, the growth was 65.1% in the assay on IGROV1 ovarian, 75.2% in the assay on OVCAR-3 ovarian, 87.5% with HS 578T breast and 78.8% with NCI/ADR-RES ovarian.

`COc1ccc(-c2nc(SCC(C)C)nc(N/N=C\c3ccc(F)cc3)c2C#N)cc1`: the growth in the assay on SR leukemia is 46.7%; with RPMI-8226 leukemia, 98.2%; with OVCAR-8 ovarian it was 96.3%; in the assay with OVCAR-5 ovarian it was 95.6%; in the assay with OVCAR-4 ovarian, 8.96% (active); in the assay with SK-OV-3 ovarian, 112%. Moreover, the growth in the assay with IGROV1 ovarian was 80.5%; in the assay with OVCAR-3 ovarian it was 70.5%; in the assay with HS 578T breast it was 62.4%; in the assay on NCI/ADR-RES ovarian it was 84.2%.

Take `COc1ccc2cc(C(=O)c3coc4ccc(O)cc34)ccc2c1`: the growth with SR leukemia is 78.9%; in the assay on RPMI-8226 leukemia, 91.5%; in the assay on OVCAR-8 ovarian, 106%; in the assay on OVCAR-5 ovarian it was 103%; with OVCAR-4 ovarian, 97.6%; in the assay on SK-OV-3 ovarian, 77.2%. In addition, the growth is 85.2% in the assay with IGROV1 ovarian, 100% in the assay on OVCAR-3 ovarian, 112% in the assay with HS 578T breast and 99.8% in the assay with NCI/ADR-RES ovarian.

In the case of `C/C(=N/O)c1ccc(F)cc1`, the growth is 68% in the assay on SR leukemia; 85.5% with RPMI-8226 leukemia; 86.5% with OVCAR-8 ovarian; 80.1% with OVCAR-5 ovarian; 95.3% in the assay with OVCAR-4 ovarian; 85.2% in the assay with SK-OV-3 ovarian. Further, the growth was 84.5% in the assay with IGROV1 ovarian, 132% in the assay on OVCAR-3 ovarian, 95.6% with HS 578T breast and 77.7% in the assay on NCI/ADR-RES ovarian.

`COc1ccc(/C(C)=C(/c2ccc(OCCCN(C)C)cc2)c2ccc(OC(=O)Cc3ccccc3)cc2)cc1`: the growth with SR leukemia is -0.597% (active); in the assay on RPMI-8226 leukemia it was 48.1%; in the assay with OVCAR-8 ovarian it was 87.6%; in the assay on OVCAR-5 ovarian, 85.2%; in the assay with OVCAR-4 ovarian it was 87.9%; with SK-OV-3 ovarian, 73.4%. For the same compound, the growth is 95% with IGROV1 ovarian, 81.2% in the assay on OVCAR-3 ovarian, 56.5% in the assay with HS 578T breast and 85.1% in the assay with NCI/ADR-RES ovarian.

For the compound `COc1ccc2nc(NC(=O)CSc3nnc4n3S(=O)(=O)c3ccccc3N4C)sc2c1`, the growth with SR leukemia is 65.1%; in the assay with RPMI-8226 leukemia it was 74.1%; in the assay with OVCAR-8 ovarian, 84.6%; in the assay with OVCAR-5 ovarian it was 97.5%; with OVCAR-4 ovarian, 107%; with SK-OV-3 ovarian it was 136%. Besides, the growth is 12.9% with IGROV1 ovarian, 112% with OVCAR-3 ovarian, 89.8% in the assay with HS 578T breast and 98.5% in the assay with NCI/ADR-RES ovarian.

On to `Cc1cc2c(O)c(-c3cccc(Cl)c3)c3sc(=O)oc3c2cc1C`, for which the growth was 18.6% in the assay on SR leukemia; 12.1% in the assay with RPMI-8226 leukemia; 41.9% in the assay with OVCAR-8 ovarian; 106% in the assay with OVCAR-5 ovarian; 13.4% in the assay with OVCAR-4 ovarian; 59.4% with SK-OV-3 ovarian. Further, the growth in the assay with IGROV1 ovarian is 41%; in the assay on OVCAR-3 ovarian, 18.6%; in the assay with HS 578T breast it was 48.2%; in the assay on NCI/ADR-RES ovarian, 56.3%.
